Measurements: PubChem BioAssay AID1159580 (chemical genetic matrix, 2015)
Out of some 5,500 compounds screened, about 2,000 (36%) were called active. Not shown: some 18% with an inconclusive outcome. No stated cut-off is given here; in the data, active means normalized growth mostly below about 0.91 (no sharp cut-off); inconclusive means no clear call, values can overlap the other calls; inactive means mostly above about 0.92. The list shows a part of the results.

Assay: chemical genetic growth profiling, strain panel (AID 1159580);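 further: tested at 20 µM; growth read once vehicle control cultures reached saturation at 30 °C; 1 = growth at the plate median or of vehicle wells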
Details: S. cerevisiae deletion strains, growth OD

Measured: normalized growth

CC(C)c1ccc2c(c1O)CC[C@H]1C3=C(CC[C@]21C)C(=O)OC3
inactive: locus YJL187C, strain SWE1, stronger effect = lower value 0.985 | locus YJR043C, strain POL32, stronger effect = lower value 0.865 | locus YJR066W, strain TOR1, stronger effect = lower value 0.898 | locus YKL009W, strain mrt4, stronger effect = lower value 0.935 | locus YKL068W, stronger effect = lower value 0.946 | locus YKL160W, strain elf1, stronger effect = lower value 0.956 | locus YKR026C, strain gcn3, stronger effect = lower value 0.931 | locus YKR091W, strain srl3, stronger effect = lower value 0.967 | locus YLL001W, strain dnm1, stronger effect = lower value 0.967 | locus YLL026W, stronger effect = lower value 0.962 | locus YLL041C, strain sdh2, stronger effect = lower value 0.97 | locus YLR027C, strain aat2, stronger effect = lower value 0.964 | locus YLR058C, strain SHM2, stronger effect = lower value 0.911 | locus YLR102C, strain apc9, stronger effect = lower value 0.954 | locus YLR113W, strain HOG1, stronger effect = lower value 0.909 | locus YLR221C, strain rsa3, stronger effect = lower value 0.96 | locus YLR258W, strain gsy2, stronger effect = lower value 0.951 | locus YLR262C, strain YPT6, stronger effect = lower value 0.667 | locus YLR268W, strain sec22, stronger effect = lower value 0.923 | locus YLR342W, strain FKS1, stronger effect = lower value 0.987 | locus YLR357W, strain rsc2, stronger effect = lower value 0.991 | locus YLR370C, strain arc18, stronger effect = lower value 0.965 | locus YLR384C, strain iki3, stronger effect = lower value 0.967 | locus YML016C, strain PPZ1, stronger effect = lower value 0.969 | locus YML032C, strain rad52, stronger effect = lower value 0.912 | locus YML120C, strain ndi1, stronger effect = lower value 0.968 | locus YML124C, strain tub3, stronger effect = lower value 0.988 | locus YMR058W, strain fet3, stronger effect = lower value 0.961 | locus YMR078C, strain ctf18, stronger effect = lower value 0.923 | locus YMR125W, strain sto1, stronger effect = lower value 0.949 | locus YMR129W, stronger effect = lower value 0.96 | locus YMR205C, strain PFK2, stronger effect = lower value 0.88 | locus YMR223W, strain ubp8, stronger effect = lower value 0.91 | locus YMR231W, strain pep5, stronger effect = lower value 0.975 | locus YMR263W, strain SAP30, stronger effect = lower value 0.896 | locus YNL067W, strain RPL9B, stronger effect = lower value 0.932 | locus YNL183C, strain NPR1, stronger effect = lower value 0.924 | locus YNL209W, strain ssb2, stronger effect = lower value 0.972 | locus YNL248C, strain rpa49, stronger effect = lower value 0.957 | locus YNL250W, strain rad50, stronger effect = lower value 0.971 | locus YNL271C, strain bni1, stronger effect = lower value 0.992 | locus YNL298W, strain CLA4, stronger effect = lower value 0.957 | locus YNL322C, strain KRE1 (second series), stronger effect = lower value 0.973 | locus YNR049C, strain mso1, stronger effect = lower value 0.976 | locus YNR052C, strain pop2, stronger effect = lower value 0.953 | locus YOL012C, strain htz1 0.499 | locus YOL147C, strain pex11, stronger effect = lower value 0.933 | locus YOR001W, strain rrp6, stronger effect = lower value 0.985 | locus YOR061W, strain CKA2, stronger effect = lower value 0.964 | locus YOR069W, strain VPS5, stronger effect = lower value 0.944 | locus YOR070C, strain gyp1, stronger effect = lower value 0.956 | locus YOR080W, strain dia2, stronger effect = lower value 0.986 | locus YOR083W, strain WHI5, stronger effect = lower value 0.966 | locus YOR106W, strain vam3, stronger effect = lower value 0.999 | locus YOR136W, strain idh2, stronger effect = lower value 0.929 | locus YOR144C, strain elg1, stronger effect = lower value 0.958 | locus YOR231W, strain MKK1, stronger effect = lower value 0.942 | locus YOR265W, strain rbl2, stronger effect = lower value 0.963 | locus YOR270C, strain vph1, stronger effect = lower value 0.794 | locus YOR290C, strain snf2, stronger effect = lower value 0.909 | locus YOR316C, strain cot1, stronger effect = lower value 0.968 | locus YPL051W, strain arl3, stronger effect = lower value 0.932 | locus YPL078C, strain atp4, stronger effect = lower value 0.934 | locus YPL106C, strain sse1, stronger effect = lower value 0.965 | locus YPL240C, strain hsp82, stronger effect = lower value 0.971 | locus YPL256C, strain CLN2, stronger effect = lower value 0.876 | locus YPR119W, strain clb2, stronger effect = lower value 0.951 | locus YPR141C, strain kar3, stronger effect = lower value 0.965 | locus YPR167C, strain met16, stronger effect = lower value 0.947 | strain wtn01, stronger effect = lower value 0.965
active: locus YJR075W, strain HOC1, stronger effect = lower value 0.866 | locus YKL085W, strain MDH1 (second series), stronger effect = lower value 0.918 | locus YKL085W, strain MDH1, stronger effect = lower value 0.918 | locus YKR001C, strain vps1, stronger effect = lower value 0.834 | locus YLR039C, strain RIC1, stronger effect = lower value 0.628 | locus YLR262C, strain YPT6 (second series), stronger effect = lower value 0.816 | locus YLR320W, strain mms22, stronger effect = lower value 0.863 | locus YLR330W, strain CHS5, stronger effect = lower value 0.638 | locus YLR342W, strain FKS1 (second series), stronger effect = lower value 0.65 | locus YLR418C, strain cdc73, stronger effect = lower value 0.7 | locus YMR307W, strain GAS1, stronger effect = lower value 0.474 | locus YNL071W, strain lat1, stronger effect = lower value 0.853 | locus YNL233W, strain BNI4, stronger effect = lower value 0.723 | locus YNL307C, strain MCK1, stronger effect = lower value 0.536 | locus YOR184W, strain ser1, stronger effect = lower value 0.671 | locus YPL055C, strain LGE1, stronger effect = lower value 0.598 | locus YPL241C, strain CIN2, stronger effect = lower value 0.911 | locus YPR163C, strain tif3, stronger effect = lower value 0.794
